Data: PubChem BioAssay AID2551 (National Center for Advancing Translational Sciences (NCATS), 2010)
The campaign covered roughly 310,000 compounds. About 17,000 (5.5%) were called active. Roughly 11% stayed inconclusive and do not appear here. The sample holds actives, similar compounds and a random draw of the others, so the mix is not that of the screen. Calls follow the shape of the dose curve; as a rule, active = well fitted inhibition curve with a large enough effect; inconclusive = small, poorly fitted or top-dose-only effect, or effect the other way; inactive = no such curve, though single readings can be large or run the other way.

Each compound was assayed against Nuclear receptor ROR-gamma (Mus musculus) (UniProt P51450) (assay: qHTS for inhibitors of ROR gamma transcriptional activity). Conditions: Drosophila S2 Gal4-RORgamma UAS-luciferase reporter, 20 h; series mostly up to 53.6 µM.
Nuclear receptor ROR-gamma (Mus musculus), sequence (P51450 whole entry, looked up, the tested form may be a part): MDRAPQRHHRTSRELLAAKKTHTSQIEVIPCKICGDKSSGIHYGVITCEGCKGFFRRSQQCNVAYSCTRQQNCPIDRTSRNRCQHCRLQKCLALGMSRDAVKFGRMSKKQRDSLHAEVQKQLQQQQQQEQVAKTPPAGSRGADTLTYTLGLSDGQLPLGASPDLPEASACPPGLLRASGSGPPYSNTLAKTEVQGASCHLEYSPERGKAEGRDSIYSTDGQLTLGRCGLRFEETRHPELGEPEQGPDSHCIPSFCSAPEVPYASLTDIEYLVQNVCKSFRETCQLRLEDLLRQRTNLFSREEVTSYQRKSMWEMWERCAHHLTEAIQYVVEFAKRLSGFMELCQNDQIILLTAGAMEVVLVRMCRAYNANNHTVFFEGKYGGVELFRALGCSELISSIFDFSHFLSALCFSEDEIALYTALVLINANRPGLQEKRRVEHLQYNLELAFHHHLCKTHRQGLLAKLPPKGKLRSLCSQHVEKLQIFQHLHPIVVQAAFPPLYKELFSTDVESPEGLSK
Outline: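 Stable Schneider cell line, Gal4 DNA-binding domain fused to ROR gamma, UAS-luciferase. Cmpd 1 hr RT → CuSO4 700 uM final → 20 hr RT → luciferase reagent 10 min → luminescence.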
% is scaled to controls: 0 for no effect and ±100 for the full control effect; potency is read from the fitted curve at half-maximal effect.
Also: nearly all actives have a fitted effect of over 60% in size.

Potency, active:
C=CCn1c2ccccc2c2nnc(SCc3[nH]c(=O)[nH]c3C(=O)CCCCC(=O)OCC)nc21 12.6 µM, Cc1cccc(N=C2NN=C(c3c[nH]c4ccccc34)CS2)c1 4.47 µM, O=C(C/C(=N\NC(=O)c1ccccc1Br)C(F)(F)F)c1cccs1 14.1 µM, Cc1ccc(Oc2nc(-c3ccccn3)nc3ccccc23)cc1 0.251 µM, COC(=O)c1sc2[nH]c(=S)n(N)c(=O)c2c1C 7.08 µM, c1c2c(cc3sc(N4CCCCC4)nc13)OCCO2 0.794 µM, Cc1cc(NC(=O)CN2CCCC(C)C2)n(-c2nc3ccccc3s2)n1 (stereo not drawn) 1.58 µM, O=C(/C=C/Sc1ncn[nH]1)c1ccc(Cl)cc1 4.47 µM, CC(NC(=S)NC1CCCCC1)C(c1ccccc1)N1CCOCC1 (stereo not drawn) 5.01 µM, Cc1ccc(-c2c3c(=O)n(C)c(=O)n(C)c3cn2-n2cnnc2)cc1 15.8 µM, CCOC(=O)c1c(NC(=S)Nc2ccccc2C)sc2c1CCC2 3.55 µM, CCCCn1c(=S)[nH]c2ccccc2c1=O 2.82 µM, COC(=O)c1ccc(C(=O)Nc2cc(Cl)ccc2Cl)cc1NC(=O)c1ccccc1C 11.2 µM, Cc1cc(C(=O)N/N=C/c2cc([N+](=O)[O-])cc(C)c2O)n[nH]1 10 µM, Cc1nn(Cc2ccc(C(=O)N3N=C(C(F)F)CC3(O)C(F)F)cc2)c(C)c1[N+](=O)[O-] (stereo not drawn) 12.6 µM, Cc1cc(C)nc(Nc2n[nH]c(-c3ccccc3N)n2)n1 10 µM, CCCC(=O)Nc1nnc(-c2ccccc2)o1 7.94 µM, N#CC1=C(N)C(C#N)(C#N)[C@H](c2ccsc2)[C@H]2COCC=C12 17.8 µM, COc1cccc(CNn2cn[nH]c2=S)c1OCc1ccccc1 2.51 µM, COC(=O)C1(O)CC(C(C)C)=NN1C(=O)c1ccc(Cl)cc1 (stereo not drawn) 10 µM

Potency, inactive:
CCCCCNC(=O)Cc1ccc(OC)cc1, COc1ccccc1-c1nnc(SCC(=O)Nc2cc(C)on2)o1, CCCNC(=O)C(=O)Nc1cc2c3c(c1)CCC(=O)N3CCC2, CC1=NN(Cc2ccccc2)C(=O)/C1=C/c1ccc(N(C)C)cc1, CC(CN1CCOCC1)OC(=O)c1ccc(Cl)cc1Cl (stereo not drawn), O=C(Nc1nncs1)c1ccccc1NS(=O)(=O)c1cccs1, CCc1ccc(NC(=O)Cn2nc(C)c([N+](=O)[O-])c2C)cc1, CC(=O)c1ccc(NC(=O)CCNS(=O)(=O)c2cc(Br)cnc2N)cc1, CCOC(=O)COc1nc(C)cc(C(F)(F)F)c1C#N, CC1(C(=O)N/N=C/c2cc3c(cc2Br)OCO3)CC1(Br)Br (stereo not drawn), Cc1ccc(OCc2n[nH]c(=S)n2-c2ccc(C)cc2)cc1, COc1ccc(C2=NOC3(CC(=O)N(c4ccc(C)cc4)C3=O)C2)cc1 (stereo not drawn), O=C(/C=C/c1ccccc1)c1ccccc1O, O=C(c1cnc(Cl)c(Cl)c1)N1CCN(S(=O)(=O)c2ccc(F)cc2)CC1, CS(=O)(=O)c1ccc2nc(NC(=O)c3ccc(N4CCCC4=O)cc3)sc2c1, Cc1ccc2c(c1)N(C(=O)CCC(=O)NCc1cccnc1)CCO2, CC(=O)Oc1ccc2c(=O)oc(-c3ccc([N+](=O)[O-])cc3)nc2c1, COc1cc(C(=O)NCCOC(=O)c2cccc(N(C)C)c2)cc(OC)c1OC, COc1ccc(OC)c(NC(=O)c2ccc3c(c2)C(=O)N(c2ccc(OC(C)=O)cc2)C3=O)c1, O=C(O)c1ccc2c(=O)n3c(nc2c1)/C(=C/c1ccc(OC(F)F)cc1OC(F)F)CC3, COC(=O)CN1C(=O)[C@H]2[C@@H](/C=C/c3ccccc3)N3C(=O)CN(CC4CC4)C(=O)[C@@]3(Cc3ccccc3)[C@H]2C1=O, COc1ccc(C(C(=O)NC2CCCC2)N(CCCO)C(=O)Cn2nnc(-c3ccc(C)o3)n2)cc1 (stereo not drawn), Cc1ccc2nc3c(cc(C(=O)NCCc4ccccc4)c(=N)n3CC3CCCO3)c(=O)n2c1 (stereo not drawn), CCC(C)NCC(=O)Nc1ccc([N+](=O)[O-])cc1C(=O)Nc1ccccc1F (stereo not drawn), COc1cccc2c(N/N=C/c3ccco3)cc(C)nc12, O=C(Cc1ccc([N+](=O)[O-])cc1)Nc1ccc(C(=O)N2CCOCC2)cc1, C/C(=N\NC(=O)CNc1cccc2ccccc12)c1ccc(Br)s1, Cc1ccnc2nc(C(=O)OCC(=O)N(CC(C)C)CC(C)C)nn12, COCCc1nn2c(=O)cc(COC(=O)c3cc(OC)c(OC)c(OC)c3)nc2s1, CSc1ncccc1C(=O)Nc1ccc(C)cn1, COc1ccc(-c2cc(=O)oc3cc(OC(C)C(=O)Nc4ccc(CN5CCOCC5)cc4)ccc23)cc1 (stereo not drawn), Cc1ccc(NS(=O)(=O)c2cc3c(cc2C)NC(=O)CO3)cc1, Cn1c(=O)c(-c2ccccc2)nc2cnc(N3CCNCC3)nc21, CC(C)(C)c1cc[n+](-c2[nH]c(=O)sc2/C=N/N=C(\[O-])c2ccccc2)cc1, CCOC(=O)c1cccnc1NC(=O)c1ccncc1, COc1ccc(/C=C/C(=O)Nc2cccnc2)cc1OC, O=C(Nc1ccccc1C(=O)Nc1ccncc1)c1ccc([N+](=O)[O-])cc1, O=C(Cc1ccccc1Cl)N1CCOCC1, CCOC(=O)c1sc(NC(=O)c2sc(C)nc2C)nc1C, COc1ccc(C(=O)NC2CC2)cc1OC1CCN(Cc2cnn(C)c2)CC1, CCOC(=O)N/N=C/c1cccnc1, Cc1ccc(CNC(=O)CCS(=O)(=O)c2ccc3c(c2)CC(C)N3C(=O)C2CC2)o1 (stereo not drawn), NC(=O)c1ccc(Nc2ccc3c(c2)CCC3)c([N+](=O)[O-])c1, Cc1cc(Cl)ccc1NC(=S)NCCCN1CCCC1=O, CCC1Oc2ccccc2N(CC(=O)NCCCN2CCN(CC)CC2)C1=O (stereo not drawn), N#Cc1ccc(C(=O)Nc2cccc3cccnc23)c(F)c1, O=C(CNC(=O)Cc1ccccc1)N=Nc1c(O)[nH]c2ccc(Br)cc12, CCN(CC)S(=O)(=O)c1ccc(C(=O)N2CCN(C3=NS(=O)(=O)c4ccccc43)CC2)cc1, O=C(NCCc1cccc(F)c1)C1CCCN(c2nc3ccccc3s2)C1 (stereo not drawn), O=C(O)c1ccccc1NC(=O)c1ccccc1-c1ccccc1C(=O)O, COc1ccc(OCCCCN2CCC(C)CC2)cc1, Cc1ccc(C(=O)OCC(=O)NC(=O)Cc2ccccc2)c(O)c1, CC(CC(=O)N1CCN(S(=O)(=O)c2ccccc2)CC1)n1cncn1 (stereo not drawn), CCOC(=O)CSc1nnc(CNC(=O)c2cccs2)n1-c1ccccc1, O=C(N/N=C/c1ccc2c(c1)OCO2)C(=O)N1CCCC1, COc1ccc(-n2nc(C(=O)NCC(=O)N3CCN(c4ccccc4OC)CC3)c3ccccc3c2=O)c(OC)c1, Cc1ccc(OCc2cc(C(=O)N(C)CCc3ccccc3)no2)cc1C, COc1ccc(/C=N/NC(=O)c2ccccc2)cc1OS(=O)(=O)c1ccccc1, CCOC(=O)N1CCN(C(=O)c2cn(C)c3ccc(S(=O)(=O)N4CCCC4)cc3c2=O)CC1, O=C(Nc1cccc(NC(=O)c2ccc(Br)cc2)c1)c1ccccc1, COC(=O)Cn1cc(C(=O)c2cccs2)c2ccccc21, CCOC(=O)c1ccc2[nH]c3c(c2c1)CCCC3NC=O (stereo not drawn), Cc1ccc2nc(NCCCNC(=O)c3cnccn3)c(C#N)cc2c1, CCOc1ccc2nc(NC(=O)CSc3nc4c(c(=O)n(C)c(=O)n4C)n3CC)sc2c1, COc1ccc(S(=O)(=O)N2CCOCC2)cc1C(=O)NC1CCCCC1, Cc1cc(C)c2nc(NC(=O)C3CCCO3)sc2c1 (stereo not drawn), FC(F)(F)c1nnc2c3ccccc3c(Cl)nn12, CC1=C(C(=O)OC2CCCCC2)C(c2ccccc2F)NC(=O)N1 (stereo not drawn), CCSc1nc2sc3c(c2c(=O)n1-c1ccc(C)cc1)CCN(C)C3, COc1ccc(-c2nn(-c3ccccc3)cc2/C=C\C(=O)N2CCOCC2)cc1[N+](=O)[O-], CCCNC(=S)N1CCC(NC(=O)c2ccc(OC)cc2)CC1, CC(C)CN(CC(C)C)C(=O)CN1c2cccc3cccc(c23)S1(=O)=O, COc1cc(C(=O)NCc2nnc(SCC(=O)c3ccc(Cl)cc3)o2)cc(OC)c1OC, COc1cc(C(=O)OCC(=O)NC(C)CCc2ccccc2)cc(OC)c1OC (stereo not drawn), CCCCNC(=O)c1ccc(-n2c(=S)[nH]c3ccccc3c2=O)cc1, COc1ccc(N2CCN(C(=O)Cn3cnc4sc(C)c(S(=O)(=O)N5CCOCC5)c4c3=O)CC2)cc1, O=C(Nc1c2c(nn1-c1cccc(Cl)c1)CS(=O)(=O)C2)c1cccs1, O=C(NC1CCCCCCC1)c1cccs1, Cc1ccc(S(=O)(=O)N(CCCN(C)C)Cc2ccc3c(c2)OCO3)cc1, COc1ccc(CNC(=O)C(NS(=O)(=O)c2cccc3nsnc23)C(C)C)cc1 (stereo not drawn)

Activity change, negative = inhibition, inactive:
O=S(=O)(NC1CC2CCC1C2)c1ccc(Cl)cc1 (stereo not drawn) 44% [at 1.91 µM], Cn1cc(/C=C/c2nc3ccccc3c(=O)n2-c2cccc([N+](=O)[O-])c2)c2ccccc21 0.991% [at 10 µM], COc1ccc(C(=O)O/N=C(\N)c2ccccn2)cc1[N+](=O)[O-] -42.4% [at 1.91 µM]
